The panel holds about 83,000 compounds, 20% with a hit somewhere; the sample as a whole holds those more often.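 Activity criterion: percent growth below 10, measured after cells in 96-well plates were exposed to a single compound concentration for 48 hours.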 Values without a mark were called inactive. Active and inactive are the calls of the source.
Legend:
Test in all cases: NCI-60 one-dose screen, 48 h (100 = growth as untreated, 0 = no growth, -100 = all killed)
HCT-15 colon = settings: 10 µM unless noted
HT29 colon = settings: 10 µM unless noted
SNB-75 CNS = settings: 10 µM unless noted
SNB-19 CNS = settings: 10 µM unless noted
U251 CNS = settings: 10 µM unless noted
PC-3 prostate = settings: 10 µM unless noted
UACC-62 melanoma = settings: 10 µM unless noted
LOX IMVI melanoma = settings: 10 µM unless noted
SK-MEL-28 melanoma = settings: 10 µM unless noted
SK-MEL-2 melanoma = settings: 10 µM unless noted
EKVX NSCLC = settings: 10 µM unless noted
SN12C renal = settings: 10 µM unless noted
UO-31 renal = settings: 10 µM unless noted
TK-10 renal = settings: 10 µM unless noted
ACHN renal = settings: 10 µM unless noted
CAKI-1 renal = settings: 10 µM unless noted
A498 renal = settings: 10 µM
CCRF-CEM leukemia = settings: 10 µM unless noted
HL-60(TB) leukemia = settings: 10 µM unless noted
SK-MEL-5 melanoma = settings: 10 µM unless noted

Row | SMILES | growth (HCT-15 colon) | growth (HT29 colon) | growth (SNB-75 CNS) | growth (SNB-19 CNS) | growth (U251 CNS) | growth (PC-3 prostate) | growth (UACC-62 melanoma) | growth (LOX IMVI melanoma) | growth (SK-MEL-28 melanoma) | growth (SK-MEL-2 melanoma) | growth (EKVX NSCLC) | growth (SN12C renal) | growth (UO-31 renal) | growth (TK-10 renal) | growth (ACHN renal) | growth (CAKI-1 renal) | growth (A498 renal) | growth (CCRF-CEM leukemia) | growth (HL-60(TB) leukemia) | growth (SK-MEL-5 melanoma)
1 | O=C(CC1(O)C(=O)Nc2ccc(Br)cc21)c1ccc(C(=O)NCC2CCC3(CC2)OOC2(CCCCC2)OO3)cc1 (stereo not given) | 54.2% | 47.2% | 64.6% | 61.4% | 11.8% | 38.9% | 54.6% | 32.6% | 73.3% | 23.3% | -36.4% (active) | 59.1% | -82.4% (active) | 72.5% | -40.8% (active) | 0.714% (active) | 84.7% | -34.4% (active) | – | –
2 | C=C(C)[C@@]12OC3(/C=C/C=C/CCCCC)O[C@@H]1[C@@H]1[C@@H]4O[C@]4(CO)[C@@H](O)[C@]4(O)C(=O)C(C)=C[C@H]4[C@@]1(O3)[C@H](C)[C@H]2OC(=O)c1ccccc1 | 67.1% | 14.1% | 56.6% | 92.8% | 53.2% | 28.6% | 59.7% | 50.9% | 81.5% | 80.4% | 67.4% | 16.5% | 39.7% | 47.1% | 42.9% | 69.8% | -47.2% (active) | 45.8% | -7.45% (active) | –
3 | O=C(CC1(O)C(=O)N(Cc2ccccc2)c2ccc(F)cc21)c1ccc(C(=O)NCC2CCC3(CC2)OOC2(CCCCC2)OO3)cc1 (stereo not given) | -14.3% (active) | -70.2% (active) | -62.1% (active) | 16.8% | -80.1% (active) | -58.8% (active) | -12.5% (active) | -84.5% (active) | 51.5% | -12.9% (active) | -68.5% (active) | -59.5% (active) | -76.3% (active) | -93.6% (active) | -80.7% (active) | -87.1% (active) | -88.5% (active) | -36.9% (active) | -57.5% (active) | –
4 | CC[C@H](C)[C@H](NC(=O)[C@H]1CCCCN1C)C(=O)N(C)[C@H](C[C@@H](O)c1nc(C(=O)N[C@@H](Cc2ccccc2)C[C@H](C)C(=O)O)cs1)C(C)C | 96.5% | 83.1% | 59.7% | 65.2% | 52.9% | 81.2% | – | 52.2% | 82.8% | 41.3% | – | 90.5% | 84.1% | 91.9% | 106% | – | – | 43.5% | 8.99% (active) | 63.7%
5 | COc1ccc(S(=O)(=O)N(Cc2ccc3c(c2)C=CC(C)(C)O3)c2ccccc2)cc1OC | 74.9% | 72.9% | 83.1% | 93.7% | 89.1% | 73.7% | – | 74.2% | – | 97.1% | 58.1% | 95.9% | 67.4% | 102% | 61.3% | – | – | 72% | 70.6% | 3.42% (active)
6 | CCC(O)(CN)c1ccccc1 (stereo not given) | 103% | 95.6% | 93.5% | 106% | 93.6% | 87.5% | 100% | 105% | 115% | 97.7% | 98.3% | – | 89.7% | 101% | 105% | 96.3% | – | 90.1% | 101% | –
7 | C[n+]1c(/C=C/c2ccc(N(CCCl)CCCl)cc2)sc2ccccc21 | 82.2% | 40.9% | 74.5% | 60.9% | 30.1% | 36% | – | 36.6% | 81.4% | 74.1% | – | 37.4% | 96.7% | 96.7% | – | 99.4% | 84.9% | 27.9% | 18.3% | 61.1%
8 | CC[C@]12C=CCN3CC[C@]4(C(=C(C(=O)OC)C1)Nc1cc(OC)c(OC(C)=O)cc14)[C@@H]32 | 21% | 0.643% (active) | 50.6% | 32.2% | 3.52% (active) | 22.5% | – | -24% (active) | – | 41.5% | 55.6% | 8.6% (active) | 28.6% | 21.4% | 21.4% | 21% | -7.74% (active) | 0.65% (active) | -8.44% (active) | -33.4% (active)

Source: PubChem BioAssay (NCI)
